High-throughput results from PubChem BioAssay.
Most compounds without a hit are left out; they make up all but 6.7% or so of the library.
Autofluor counter – flagged as autofluorescent in microsphere protease counterscreen. compound autofluorescence counterscreen, microsphere flow cytometry; active compounds read high. fluorescence intensity (concentration not given with the values). actives 3.1% (n = 360,000); in the data active = fluorescence intensity above about 16000; inconclusive = no clear call, values can overlap the other calls
BoNT-F LC inh – BoNT/F light chain protease inhibitors, primary screen, biochemical, flow cytometry, MLPCN library; Botulinum neurotoxin type F light chain protease (Clostridium botulinum); inhibition, % at 10 µM; actives 0.22% (n = 360,000); AID 588497, 2011; Multiplex microsphere protease cleavage assay; in the data active = inhibition above about 35%, passing the limit was not always enough; inconclusive = no clear call, values can overlap the other calls; also: plate controls were buffer without enzyme for full effect and enzyme alone for no effect
FBA Mtb inh – Mtb FBA enzyme inhibitors, primary screen, biochemical, fluorescence, strain H37Rv; Fructose-bisphosphate aldolase (Mycobacterium tuberculosis (strain ATCC 25618 / H37Rv)), …; purified M. tuberculosis FBA, fluorescence read-out; inhibition, % at 1 µM; actives 2.3% (n = 360,000); in the data active = inhibition above about 27%;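 also: 0% = vehicle and 100% = reference inhibitor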
BoNT A protease – BoNT/A light chain protease inhibitors, primary screen, biochemical, flow cytometry, MLPCN library; Botulinum neurotoxin type A light chain protease (Clostridium botulinum A str. ATCC 3502); inhibition, % at 10 µM; actives 0.17% (n = 360,000); multiplex microsphere protease substrate cleavage; AID 588499, 2011; also: plate controls were buffer without enzyme for full effect and enzyme alone for no effect
Anthrax LF prot – Bacillus anthracis LF protease inhibitors, primary screen, biochemical, multiplex microsphere, MLPCN library; inhibition, % at 10 µM; multiplex microsphere protease cleavage assay; actives 0.12% (n = 360,000); Lethal factor (Bacillus anthracis), P15917; also: plate controls were buffer without enzyme for full effect and enzyme alone for no effect
GDH-TPI counter – GDH-TPI coupling enzyme inhibitors, primary screen, artefact control for M. tuberculosis FBA inhibitor project, biochemical, absorbance, full deck | GDH-TPI coupled enzyme counterscreen, NADH absorbance | inhibition, % at 4.8 µM | actives 1.2% (n = 360,000) | AID 588335, 2011; in the data active = inhibition above about 30%;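 also: 0% = DMSO wells and 100% = wells lacking the enzyme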
The depositor's hits bear a star; ? = inconclusive; + = active, no number. Rule as the data show it, unless noted: active = inhibition above about 30%; inconclusive = no clear call, values can overlap the other calls; inactive = below that.

SMILES	Autofluor counter	BoNT-F LC inh	FBA Mtb inh	BoNT A protease	Anthrax LF prot	GDH-TPI counter
CC(=O)Nc1ccc(NS(=O)(=O)c2cc(Cl)ccc2Cl)cc1	4313	-4	1	0	-6	-1
CCN(CC(=O)NCc1ccc(Cl)cc1)C(=O)/C=C/c1cc(OC)c(OC)c(OC)c1	3813	-2	16	1	2	12
CCc1nc(N2CCN(C(=O)c3ccccc3)CC2)c(C#N)c2c1COC(C)(C)C2	3671	-6	23	0	-1	12
O=C(c1ccccc1)N1N=C(c2ccccc2)CC1c1ccc2nccnc2c1 (stereo not drawn)	11224	7	-1	1	0	4
N#Cc1cccnc1Oc1ccccc1	4428	-8	-1	0	-7	-1
O=c1cccc2n1CC1CC2CN(Cc2cccc(Cl)c2Cl)C1 (stereo not drawn)	20838*	-1	1	0	0	-6
Cc1ccc(NC(=O)c2cc(-c3cccs3)nc3ccccc23)nc1	5727	-1	27	1	-2	11
CN(Cc1nc2ccc(Cl)cc2[nH]1)Cc1nc(-c2cnccn2)no1	2786	-1	-2	1	1	2
Cc1nc2ccccn2c1C(=O)N/N=C/c1ccccc1Cl	3419	16	-2	1	5	22
O=c1ccc(-c2ccccc2)n[nH]1	12407	6	-3	1	-2	4
Cc1nnnn1/C(=C\c1ccccc1)C(=O)OCC(=O)N(C)C1CCS(=O)(=O)C1 (stereo not drawn)	4945	-13	-2	-2	-8	-7
O=C1CC(N2CCN(c3cccc(C(F)(F)F)c3)CC2)C(=O)N1c1ccccc1 (stereo not drawn)	20561*	4	-2	?	-2	-4
c1cn2cc(-c3ccc(CN4CCOCC4)cc3)ccc2n1	3125	-1	14	0	-1	5
COc1ccc(N2CCN(c3nc4c(C)cccn4c(=O)c3C=C(C#N)C#N)CC2)cc1	3693	-9	-1	-2	-12	7
CCOc1ccc(-c2nnc(-c3cccs3)o2)cc1OCC	3955	-10	25	0	1	18
CCc1nc(NCc2ccc3c(c2)OCO3)c2oc3ccccc3c2n1	23489*	-6	-2	?	-2	2
COc1ccc2[nH]c(=O)c(CN(C)C(=O)c3ccncc3)cc2c1	20262*	-3	8	-2	0	-2
COc1ccc(N2CCN(CC(=O)Nc3c(C)cc(C)cc3C)CC2)cc1	17139*	-2	-2	-2	3	-3
O=c1[nH]c(/C=C\c2cccc(O)c2)nc(O)c1[N+](=O)[O-]	3307	?	-7	2	0	35*
S=C(NN=Cc1ccc2c(c1)OCO2)NN=Cc1ccc2c(c1)OCO2	3419	-18	1	0	-6	62*
COc1ccc(/C=C/C(=O)NC(=S)NNC(=O)Cc2cccs2)cc1OC	3527	-20	6	0	-5	38*
CCOC(=O)c1c(NC(=O)CSc2nc3ccccc3s2)sc(C)c1C	?	22	0	6	-1	9
Cc1cc(=O)oc2cc(OCC(=O)NCCCN3CCOCC3)ccc12	5023	6	15	0	2	12
Cc1cccc(NC(=S)N/N=C/c2ccc([N+](=O)[O-])s2)c1	3008	20	3	88*	52*	7
Cc1cc2oc(=O)cc(C)c2c(=O)o1	2598	-6	1	0	1	16
CC(C)C(NC(=O)c1cccs1)C(=O)NC1=NCCS1 (stereo not drawn)	21605*	3	2	?	-1	7
COc1ccc(-c2cc(=NC(CC(C)C)C(=O)O)c3cc(C)ccc3o2)cc1 (stereo not drawn)	2697	-2	+	0	-2	23
